According to PubChem BioAssay AID1159580 (chemical genetic matrix, 2015):
Among all 5,500 compounds or so, about 2,000 (36%) were called active. About 18% were inconclusive and are not listed. Cut-off read from the data, not from the text of the source: active = normalized growth mostly below about 0.91 (no sharp cut-off); inconclusive = no clear call, values can overlap the other calls; inactive = mostly above about 0.92. This is one part of the list.

Assay: chemical genetic growth profiling, strain panel (AID 1159580);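 note: tested at 20 µM; growth read once vehicle control cultures reached saturation at 30 °C; 1 = growth at the plate median or of vehicle wells; lower values mean less growth of the strain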
Conditions: S. cerevisiae deletion strains, growth OD

Measured: normalized growth

O=C(O)C1CN(CCCP(=O)(O)O)CCN1 (centres undefined)
inactive: locus YAL040C, strain CLN3, stronger effect = lower value 0.977 | locus YCL061C, strain MRC1 (second series), stronger effect = lower value 0.994 | locus YDR363W, strain ESC2, stronger effect = lower value 0.965 | locus YER002W, strain NOP16, stronger effect = lower value 0.975 | locus YGR078C, strain PAC10, stronger effect = lower value 0.966 | locus YGR229C, strain SMI1, stronger effect = lower value 0.967 | locus YJR075W, strain HOC1, stronger effect = lower value 0.987 | locus YNL128W, strain TEP1, stronger effect = lower value 1.02 | locus YNL175C, strain NOP13, stronger effect = lower value 0.974 | locus YNL197C, strain WHI3, stronger effect = lower value 0.99 | locus YNL224C, strain SQS1, stronger effect = lower value 0.991 | locus YOR083W, strain WHI5 (second series), stronger effect = lower value 1.04 | locus YPL055C, strain LGE1, stronger effect = lower value 0.951 | locus YPL241C, strain CIN2, stronger effect = lower value 0.984
